Results taken from PubChem BioAssay AID686996 (Broad Institute, 2013).
Several values for one entry are separate records, joined by “and”; a condition that tells them apart may be missing. Identical values can stand only once. Screen size: about 350,000 compounds; about 1,900 (0.54%) were called active. The sample as a whole holds a higher share of actives than the screen did. A number with no mark means an inactive call.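 Rule for the calls: active = mean inhibition across replicates at least about 35%, with every replicate also reaching that limit (limit read from the data); inconclusive = only one of the two criteria met; inactive = neither criterion met.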

Target: Caspase-6 (Homo sapiens) (UniProt P55212)
Sequence (P55212 24-179 limits assumed): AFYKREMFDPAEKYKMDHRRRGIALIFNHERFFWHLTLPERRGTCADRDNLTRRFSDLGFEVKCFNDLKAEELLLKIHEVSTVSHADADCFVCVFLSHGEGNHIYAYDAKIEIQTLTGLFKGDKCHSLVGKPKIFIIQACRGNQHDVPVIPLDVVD
Sequence (P55212 194-293 limits assumed): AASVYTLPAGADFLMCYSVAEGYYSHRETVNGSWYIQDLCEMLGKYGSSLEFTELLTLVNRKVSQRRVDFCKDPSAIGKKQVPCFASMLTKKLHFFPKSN
Experiment: inhibition of CASP6 peptide cleavage – biochemical, VEID-R110 fluorescence, single point, set 2, primary screen (AID 686996);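 note: 0% = median of neutral control wells and 100% = no fluorescence left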
Conditions: purified caspase-6, Z-VEID-R110 cleavage fluorescence; at 12.5 µM; stronger effect = higher value

Compound	inhibition
COC(=O)[C@H]1[C@H](CO)[C@H]2Cn3c(cccc3=O)[C@H]2N1CC1CC1	1.75%
Cc1cc(/C=C2/C(=O)NC(=O)N(Cc3ccco3)C2=O)c(C)n1-c1ccc(C(=O)O)cc1	50.7% (active)
COC1C(O)C(C)OC(OC2CCC3(C=O)C(CCC4C3CCC3(C)C(C5=CC(=O)OC5)CCC43O)C2)C1O (stereo not given)	0.09%
COc1ccc(N2C(=O)/C(=C/c3ccco3)C(=O)NC2=S)cc1	-1.07%
CCOC(=O)[C@]12Cc3ccccc3[C@H]1N(C1CCCCC1)C(=O)c1cc(OC)ccc12	1.66%
c1cc2c(c(NC3=NCCCS3)c1)CCCC2	-1.96%
COC(=O)C1=C(c2ccc(C(C)=O)cc2)C[C@@H]2CC[C@H]1N2C(=O)NCCNC(C)=O	35.3% (active)
COC(=O)C1=C(c2ccccc2)C[C@@H]2CC[C@H]1N2C(=O)NCc1ccco1	2.09%
COc1cccc(N2C(=O)NC(=O)/C(=C\c3ccc([N+](=O)[O-])s3)C2=O)c1	46% (active)
O=C1NCN(c2ccccc2)C12CCN(C(c1cccs1)c1nnnn1C1CCCCC1)CC2 (stereo not given)	0.584%
CCOC(=O)[C@@H]1[C@@H]2NC(=O)N[C@@]1(C)Oc1ccccc12	1.71% and -2.72%
O=C(O)COc1ccccc1/C=C1\C(=O)NC(=O)N(CCC2=CCCCC2)C1=O	9.11%
COc1cc(OC)cc(C(=O)NCCN2CCC3(CC2)C(=O)NCN3c2ccccc2)c1	-14.3%
O=C(Cc1ccccn1)N1CCCCN2[C@H](C1)[C@H](c1ccc(-c3ccccc3F)cc1)[C@@H]2CO	1.27%
O=C(Cc1ccccn1)N1CCCCN2[C@@H](CO)[C@@H](c3ccc(C#Cc4ccccc4)cc3)[C@@H]2C1	-4%
COC(=O)[C@@H]1[C@@H](CO)[C@@H]2Cn3c(ccc(-c4cccc(C(=O)N(C)C)c4)c3=O)[C@H]1N2C(=O)NC(C)C	0.335%
COC(=O)C1=C(c2ccc3ccccc3c2)C[C@@H]2CC[C@H]1N2C(=O)NCCO	-0.313%
O=C1NC(=O)N(Cc2ccco2)C(=O)/C1=C\c1ccc(-c2ccc(F)cc2)o1	73.9% (active)
COC(=O)[C@H]1[C@H](CO)[C@H]2Cn3c(ccc(C4=CCCC4)c3=O)[C@@H]1N2C(=O)CC1CC1	2.1%
Cc1c(C(=O)O)cccc1-n1c(C)cc(/C=C2\C(=O)NC(=O)N(c3ccc4c(c3)OCO4)C2=O)c1C	26.5%
Cc1ccccc1N1C(=O)NC(=O)/C(=C\c2cc(C)n(C)c2C)C1=O	3.93%
O=C1NC(=O)N(Cc2ccco2)C(=O)/C1=C\c1cccn1CCOc1ccccc1	61.1% (active)
COc1cccc(N2C(=O)NC(=O)/C(=C\c3cn(C)c4ccccc34)C2=O)c1	4.46%
O=C1NC(=O)N(CCc2ccc(F)cc2)C(=O)/C1=C/C=C/c1ccccc1	-1.88%
CCOC(=O)c1cccc(C2=C(CNC(=O)c3ccncc3)[C@H]3CC[C@@H](C2)N3Cc2ccccc2)c1	0.927%
Brc1ccc2c(c1)CNCc1cnnn1-2	-1.24%
CC(C)CN1Cc2cc(N3CCCCC3)ccc2-n2nncc2C1	-0.486%
COc1ccc(CN2C(=O)NC(=O)/C(=C\c3ccc(OC)c(OC)c3OC)C2=O)cc1	4.46%
O=C1NC(=O)N(c2ccccc2)C(=O)/C1=C/c1ccc([N+](=O)[O-])s1	49.9% (active)
Cc1ccc(-n2c(C)cc(/C=C3\C(=O)NC(=O)N(C)C3=O)c2C)cc1C	12.1%
